# Experimental data taken from PubChem BioAssay (Tox21).
# Values joined by “and” are separate entries in the source; they are usually repeats but may differ in a detail not shown here. Equal values may be shown once. Records with an inconclusive call do not appear. A call without a number means that no potency is given here. More than one record can exist for a structure, and the calls need not agree. Active and inactive are the calls of the source. Calls follow the shape of the dose curve; as a rule, active = well fitted cell-killing curve with a large enough effect in the repeat runs; inconclusive = weak or mixed curves, or effect the other way; inactive = flat fitted curve, though single readings scatter.
# Experiment: qHTS RealTime-Glo MT Cell Viability Assay in HEK293 cells - 24 hour (AID 1224886); also: nearly all actives have a fitted effect of over 50% in size; as to activity change, negative = cytotoxicity: top concentration of the series differs between compounds
# Details: RealTime-Glo luminescence; series mostly up to 76.8 µM
# From the text: National Center for Advancing Translational Sciences [NCATS]
# NIH Chemical Genomics Center [NCGC]
# U.S. Environmental Protection Agency [EPA]
# National Institutes of Environmental Health Sciences [NIEHS]
# National Toxicology Program [NTP]
# U.S. Food and Drug Administration [FDA]
# Measure of cell viability is critical in the cell-base assay. Analysis of cell viability is necessary for the characterization of cell responses to cytotoxic drugs and environmental stress. A RealTime-Glo MT Cell Viability Assay to monitor cell viability in real time of continues cell culture during 40 hours of compound treatment was used to screen Tox21 10K library compounds in Hek293 cells. The RealTime-Glo MT Cell Viability Assay is a nonlytic, homogeneous, bioluminescent method to measure cell viability in real time using a simple, plate-based method. The assay involves adding NanoLuc luciferase and a cell-permeant prosubstrate to cells in culture. Viable cells reduce the proprietary prosubstrate to generate a substrate for NanoLuc luciferase. This substrate diffuses from cells into the surrounding culture medium, where it is rapidly used by the NanoLuc Enzyme to produce a luminescent signal. The signal correlates with the number of viable cells, making the assay well suited for cytotoxicity studies.
# Tox21 Assay Protocol Summary:
# The mixture of Hek293 cell suspension and reagents were dispensed at 600cells/6 ul/well in 1536-well tissue culture treated black solid bottom plates using a Multidrop dispenser. After the assay plates were incubated at a 37 C/5% CO2 incubator for 5 hours, 23 nL of compounds dissolved in DMSO, positive and negative controls was transferred to the assay plate by a pintool work station. The plates were incubated at 37 C for 40 hours. The luminescence intensity were measured at 0h, 8h, 16h, 24h, 32h and 40h time points using ViewLux plate reader during compound treatment.
# Potency is read from the fitted curve at half-maximal effect.
SMILES,Potency,"activity change, negative = cytotoxicity"
CC[C@@H](N)CO,inactive,–
NCCCCCC(=O)O,inactive,–
O=C(Cl)c1cccc(C(=O)Cl)c1,inactive,–
COc1ccc(COC(C)=O)cc1,inactive,–
CCN(CC)CCOc1ccc(/C(=C(\Cl)c2ccccc2)c2ccccc2)cc1,12.6 µM (active) and 21.3 µM (active),–
CCn1cc(C(=O)O)c(=O)c2cc(F)c(N3CCNC(C)C3)c(F)c21 (stereo not given),inactive,–
OCC(CO)N[C@H]1C[C@](O)(CO)[C@@H](O)[C@H](O)[C@H]1O,inactive,–
O=C1CC2(CCCC2)CC(=O)N1CCCCN1CCN(c2ncccn2)CC1,49 µM (active) and inactive,–
OCCOCCN1CCN(C(c2ccccc2)c2ccc(Cl)cc2)CC1 (stereo not given),6.83 µM (active) and inactive,–
c1ccc2c(c1)-c1cccc3c1c-2cc1ccccc13,inactive,–
CCOC(=O)C(C)C(C)=O (stereo not given),inactive,–
O=C1OC2(c3ccc(O)cc3Oc3cc(O)ccc32)c2ccccc21,inactive,–
Cc1cc(C2(c3cc(C)c(O)cc3C)OS(=O)(=O)c3ccccc32)c(C)cc1O,inactive,–
Oc1ccc(Cl)cc1Cc1cc(Cl)ccc1O,22.3 µM (active) and 43.6 µM (active),–
Nc1nc2ccccc2[nH]1,inactive,–
COc1ccc(CCN2CCC(Nc3nc4ccccc4n3Cc3ccc(F)cc3)CC2)cc1,6.3 µM (active) and 10.7 µM (active),–
O=c1n(CC2CO2)c(=O)n(CC2CO2)c(=O)n1CC1CO1 (stereo not given),inactive,–
CCOc1ccccc1C(N)=O,inactive,–
Nc1cc(S(=O)(=O)O)cc2cc(S(=O)(=O)O)cc(O)c12,inactive,–
CCCCCCCCCCCCc1ccccc1O,43.1 µM (active) and 49 µM (active),–

SMILES,Potency,"activity change, negative = cytotoxicity"
NNCCc1ccccc1,inactive,–
NC12CC3CC(CC(C3)C1)C2,inactive,–
CNC1(C)C2CCC(C2)C1(C)C (stereo not given),inactive,–
Cc1cccc([N+](=O)[O-])c1C(=O)O,inactive,–
C/C=C/c1ccc(OCC)c(O)c1,inactive,–
C=C(C)C1CC=C(C)C(OC(C)=O)C1 (stereo not given),inactive,–
NC(Cc1ccc(Cl)cc1)C(=O)O (stereo not given),–,9.19% [at 0.29 µM] (inactive)
c1cc(C(c2ccc(OCC3CO3)cc2)C(c2ccc(OCC3CO3)cc2)c2ccc(OCC3CO3)cc2)ccc1OCC1CO1 (stereo not given),inactive,–
CC1=CC(=O)c2ccccc2C1=O,15.5 µM (active),–
Oc1c(Cl)cc(Cl)c(Cl)c1Cc1c(O)c(Cl)cc(Cl)c1Cl,3.88 µM (active),–
c1cnc2cc3c(cc2n1)C1CNCC3C1,inactive,–
CC(C)CCCCCCc1ccc(O)cc1,4.44 µM (active),–
CN(C)c1ccc(C(=C2C=CC(=[N+](C)C)C=C2)c2ccccc2)cc1,2.39 µM (active) [middle of 4 runs],–
CC(=O)CC(C)=O,inactive,–
O=C1Nc2ccccc2C1(c1ccc(O)cc1)c1ccc(O)cc1,inactive,–
CC(C)(C)NCC(O)COc1ccccc1OCC1CCCO1 (stereo not given),inactive,–
Cc1ccc(-c2cc(C(F)(F)F)nn2-c2ccc(S(N)(=O)=O)cc2)cc1,38.7 µM (active) and 30.9 µM (active),–
CCN1CCCC1CNC(=O)c1cc(S(=O)(=O)CC)c(N)cc1OC (stereo not given),inactive,–
Cc1c(O)cccc1C(=O)N[C@@H](CSc1ccccc1)[C@H](O)CN1C[C@H]2CCCC[C@H]2C[C@H]1C(=O)NC(C)(C)C,21.3 µM (active),–
O=Nc1ccc(Nc2ccccc2)cc1,6.96 µM (active) and 9.77 µM (active),–
